The list is not random: actives were taken first. Their share in the collection is about 4.6%.
HSF1 activator: increases HSF-1 driven luciferase reporter signal; 300,000 compounds, 1.7% hits; activation, % at 9 µM; NIH3T3-HGL HSF-1 luciferase reporter, MG132, 8 h; 100% = twice DMSO control signal;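 active = mean replicate activation of at least 50% with a set share of replicates each reaching 50%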;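 also: 0% = median of the neutral control wells and 100% = twice that signal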
FXN GAA850 act: increases GAA850 frataxin promoter reporter activity | HEK293 lucGAA850 FXN promoter luciferase reporter, 24 h; percent of 10 µM SAHA response | activation, % at 6 µM | 360,000 compounds, 0.56% hits | AID 540364;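 active = activation above the average of all compounds screened plus 3 SD, cutoff fixed separately per campaign, cut at about 7.5% in these data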;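 also: 0% = DMSO wells and 100% = 10 µM SAHA wells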
HSF1 inh: HSF1 inhibition; NIH3T3-HGL HSE-luciferase, MG132-induced, luminescence 8 h; stronger effect = lower value; activity change, negative = inhibition, % at 7.5 µM (by protocol); 300,000 compounds, 0.77% hits; AID 2098;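 active = more than half of replicate wells show activity change below -50%, luminescence cut by over half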;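 also: luciferase reports HSF-1 transcriptional activity via heat shock element; 0% = median of DMSO wells and -100% = zero luminescence signal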
AHR activator: human AHR activation | P35869 | AHR-responsive luciferase reporter cells, luminescence | activation, % at 5 µM | 320,000 compounds, 2.5% hits; in the data active = activation above about 47%;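 also: 0% = vehicle wells and 100% = reference agonist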
GAA30 counter: counter-screen for GAA850 frataxin promoter activators: GAA30 promoter activation; shares compounds with FXN GAA850 act; HEK293 lucGAA30 FXN promoter luciferase, 24 h; DMSO = 0%, 5 µM ipriflavone = 100%; activation, % at 6 µM; 1,900 compounds, 66% hits; AID 588350;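 active = mean activation above the mean of solvent-only control wells plus 3 SD, cut at about 22% in these data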;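 also: counterscreen of GAA850 promoter hits where activity marks nonselective or luminescence artifacts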
GAA850 confirm: confirmation of GAA850 frataxin (FXN) promoter activators. activation, % at 6 µM. 1,900 compounds, 86% hits. shares compounds with FXN GAA850 act. HEK293 lucGAA850 FXN promoter luciferase reporter, 24 h; 100% = activation by SAHA;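 active = mean activation above a set limit taken from the primary screen, cut at about 8% in these data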;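 also: 0% = DMSO wells and 100% = 10 µM SAHA wells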
Active calls of the source: *; / = no result shown.

SMILES | HSF1 activator | FXN GAA850 act | HSF1 inh | AHR activator | GAA30 counter | GAA850 confirm
Cc1cc(C)cc(-n2c(C)cc(/C=N/NC(=O)c3ccncc3)c2C)c1 | 16 | 5 | 2 | 11 | / | /
CC/C(=C\C1CCCCC1)C(NP(=O)(c1ccccc1)c1ccccc1)c1ccccc1 (stereo unspecified) | 11 | 13* | 10 | 2 | 30* | 19*
O=C(N/N=C/C=C\c1ccco1)c1ccccn1 | 62* | 7.7* | 33 | 2 | 63* | 38*
CC(C)C[C@@]12C(=O)N(c3cccc(F)c3)C(=O)N1[C@H](c1ccc(Br)cc1)[C@@H]1C(=O)N(C(C)(C)C)C(=O)[C@@H]12 | 2 | 17* | 5 | 4 | 29* | 18*
COc1ccc2cc(CN(Cc3ccco3)Cc3nnnn3C3CCCCC3)c(=O)[nH]c2c1 | -6 | -1 | 7 | -1 | / | /
COc1ccc(Nc2nc(N)nc(CSc3nccc(C)n3)n2)cc1 | 7 | 8 | -3 | 34 | / | /
COc1ccc(Cl)cc1-c1nc(SCC(=O)NC(C)(C)C)n[nH]1 | -6 | 1 | -7 | 15 | / | /
CCn1c(SCc2ccccc2)nnc1C1CCN(S(=O)(=O)c2ccc(OC)cc2)CC1 | 6 | 0 | 13 | 2 | / | /
CN(C)CCNC(=O)c1cccc2nc3cccc(F)c3nc12 | / | 25* | / | / | -3 | 142*
C=CC(=O)Nc1cccc(Oc2ncnc3[nH]cc(-c4cnc5ccccc5c4)c23)c1 | / | -1 | / | 20 | / | /
Cc1ccc(N2C(=O)N3[C@H](c4ccc(F)cc4)[C@@H]4C(=O)N(C5CCCCC5)C(=O)[C@@H]4[C@]3(C)C2=O)cc1 | 12 | 13* | 1 | 3 | 20 | 5
Cc1cccc(N2CCN(CC(O)COc3ccccc3Cl)CC2)c1 (stereo unspecified) | -5 | 1 | -3 | 0 | / | /
CC(C)(C)n1nnnc1C(c1ccc(F)cc1)N(Cc1ccc(F)cc1)Cc1ccco1 (stereo unspecified) | 19 | 15* | 7 | 2 | 17 | 15*
Nc1nc(N)nc(-c2cc(F)ccc2O)n1 | / | 12* | / | 25 | 67* | 42*
Cc1cc(C(=O)NC2CCCc3c2cnn3-c2ccc(C)c(C)c2)nc(C)n1 (stereo unspecified) | -1 | 0 | 4 | 2 | / | /
CS(=O)(=O)c1ccc(C(=O)NCCN2C(=O)S/C(=C\c3cccnc3)C2=O)cc1[N+](=O)[O-] | -13 | 14* | -3 | -2 | 148* | 44*
O=C(c1cc2ccccc2oc1=O)N1CCOCC1 | 42 | 7.7* | 26 | 0 | 102* | 34*
COc1cccc(C(=O)Nc2cc(NC(=O)c3cccs3)ccc2C)c1OC | -5 | 1 | -14 | 15 | / | /
CC1CCN(c2ccc(NC(=S)NC(=O)c3ccco3)cc2)CC1 | 61* | 7.9* | 14 | 5 | 69* | 32*
Cc1cccc(C)c1NC(=O)CN(C)C(=O)c1ccccc1Sc1ccccc1C#N | / | 0 | / | -1 | / | /
CCN(CC)S(=O)(=O)c1cccc(-c2nc3n(n2)Cc2ccccc2-3)c1 | 17 | 3 | 13 | 19 | / | /
CCOc1ccc(NS(=O)(=O)c2ccc3c(c2)N(C(C)=O)CCO3)cc1 | -5 | -1 | 4 | 1 | / | /
Cc1cccnc1NCc1ccc(O)c2ncccc12 | -12 | 0 | -12 | 6 | / | /
O=C1C2C3C=CC(C3)C2C(=O)N1CNc1ccc(O)cc1 (stereo unspecified) | 24 | / | -3 | 0 | / | /
Cc1nc2c(-c3ccc(F)cc3)cnn2c2c1CCC2 | 52* | 8.2* | 26 | 71* | 90* | 29*
SMILES | HSF1 activator | FXN GAA850 act | HSF1 inh | AHR activator | GAA30 counter | GAA850 confirm
O=C(N/N=C/c1ccc2c(c1)OCO2)c1ccc(Cl)cc1Cl | -3 | -1 | 3 | 30 | / | /
CCCCN1C(=O)C(CC(=O)NCCN2CCOCC2)CC(C(=O)N2CCOCC2)=C1C (stereo unspecified) | / | -1 | / | / | / | /
COc1ccc([C@@H]2[C@@H]3C(=O)N(C(C)(C)C)C(=O)[C@@H]3[C@]3(Cc4ccc(Cl)cc4)C(=O)N(c4ccc(C)cc4)C(=O)N23)cc1 | 9 | -2 | 8 | 0 | / | /
CC(=O)c1sc(Nc2cccc(C)c2)nc1C | 49 | 7.8* | 25 | 3 | 101* | 31*
COCC(C)n1c(SCC(=O)Nc2ccc3c(c2)OCCO3)nc2ccccc2c1=O (stereo unspecified) | / | 1 | / | -1 | / | /
CN(c1ccccc1)c1nc2ccsc2c(=O)s1 | 17 | 7.7* | 11 | 1 | 94* | 36*
Cc1ccc(-c2cc(C(=O)Nc3ccccn3)c3ccccc3n2)o1 | -7 | -2 | 4 | 5 | / | /
Cc1cc(O)c(NC(=O)c2cccc([N+](=O)[O-])c2)cc1C | -5 | 7.6* | 3 | 15 | 91* | 31*
CNC(=O)CN(c1ccc(C23CC4CC(CC(C4)C2)C3)cc1)S(C)(=O)=O | -7 | 7.6* | -9 | 0 | 26* | 15*
COc1ccc(C(=O)/C=C/C(=O)N(CC(=O)NC2CCCCC2)Cc2ccccc2)c(O)c1 | 170* | 7.6* | 132 | / | -88 | -23
